# Assay results published in PubChem BioAssay.
# Inconclusive results are not listed. Activity calls are given as the source filed them. Unless noted, how the calls were made is not given here.
# How the values were obtained:
# [1] = yeast TOR pathway RPL19A-GFP modulators, primary screen, cell-based, S. cerevisiae, multiplex flow cytometry (AID 1862; in the data active means percent of DMSO control GFP below about 86%;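 further: lower values mimic rapamycin by blocking the RPL19A rise seen in DMSO cells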); conditions: S. cerevisiae RPL19A-GFP strain, flow cytometry fluorescence, 3 h; at 10 µM; stronger effect = lower value
# [2] = modulators of CIT2-GFP expression in yeast, primary screen, S. cerevisiae, GFP fusion, multiplex flow cytometry (AID 1870;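 active means percent response above a set limit, the screen-wide mean plus 3 SD, cut at about 130% in these data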;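 further: barcoded CIT2-GFP strain pooled with four other GFP strains with rapamycin as positive control; median GFP fluorescence per well over plate mean of DMSO wells so 100% = DMSO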); conditions: 3 h, at 10 µM, stronger effect = higher value
# [3] = modulators of LAP4-GFP expression in yeast, primary screen, S. cerevisiae, multiplex flow cytometry (AID 1873;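 active means GFP signal, as percent of the solvent control, above the screen mean plus 3 SD, about 149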); conditions: 3 h, at 10 µM, stronger effect = higher value
# [4] = inhibitors of CD8+ T cell-vesicle binding, pilot screen, LFA-1/ICAM-1 modulator project, MLPCN validation set, flow cytometry (AID 2523;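 active means response below a set limit, under 55% cells CD8-positive and vesicle-bound, and CD8 cells' 90th-percentile brightness under 279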;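 on vesicle binding response: mean PE anti-B7-1 fluorescence of CD8+ cells relative to row control; 100% = QL9-loaded vesicles with DMSO vehicle in the same plate row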); conditions: 2C mouse CD8+ T cells, at 7 µM, stronger effect = lower value; double positive events: measured here: CD8+/vesicle+ event percentage
# [5] = biological target: Integrin beta-1 (Homo sapiens) + Integrin alpha-4 (Homo sapiens) (UniProt P13612+P05556); test: inhibition of HUTS-21 binding to VLA-4, pilot screen, VLA-4 allosteric modulator project, U937 cells, HUTS-21 mAb, flow cytometry, validation set (AID 2674;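 active means inhibition above 50%, about 3 SD of the validation set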;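 further: antibody binding induced by the VLA-4 ligand LDV present at three times its Kd; 0% = LDV ligand with antibody and no compound and 100% = antibody without LDV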); conditions: HUTS-21 LIBS mAb binding, at 6.7 µM, stronger effect = higher value
# Sequence of Integrin beta-1 (Homo sapiens) + Integrin alpha-4 (Homo sapiens) (P05556 whole entry, looked up): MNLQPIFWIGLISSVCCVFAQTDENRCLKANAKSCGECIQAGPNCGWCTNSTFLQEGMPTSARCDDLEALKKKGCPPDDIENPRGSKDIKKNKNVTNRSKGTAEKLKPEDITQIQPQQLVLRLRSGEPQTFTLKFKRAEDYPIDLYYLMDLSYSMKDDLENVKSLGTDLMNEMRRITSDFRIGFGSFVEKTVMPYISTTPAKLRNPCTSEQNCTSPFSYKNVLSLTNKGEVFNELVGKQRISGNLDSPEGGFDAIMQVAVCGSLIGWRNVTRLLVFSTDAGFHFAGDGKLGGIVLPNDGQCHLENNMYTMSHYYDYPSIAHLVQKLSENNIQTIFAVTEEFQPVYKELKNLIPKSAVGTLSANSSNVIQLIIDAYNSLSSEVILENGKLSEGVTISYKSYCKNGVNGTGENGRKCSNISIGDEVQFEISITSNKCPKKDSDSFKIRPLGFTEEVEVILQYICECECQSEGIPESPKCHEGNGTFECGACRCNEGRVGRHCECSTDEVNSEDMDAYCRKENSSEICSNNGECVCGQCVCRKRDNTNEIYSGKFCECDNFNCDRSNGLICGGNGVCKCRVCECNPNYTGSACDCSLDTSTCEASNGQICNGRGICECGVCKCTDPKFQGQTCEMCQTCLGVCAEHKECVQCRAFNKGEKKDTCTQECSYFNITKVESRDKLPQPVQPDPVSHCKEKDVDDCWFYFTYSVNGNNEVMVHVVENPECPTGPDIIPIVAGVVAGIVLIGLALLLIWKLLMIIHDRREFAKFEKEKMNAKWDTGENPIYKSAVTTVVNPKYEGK
# Sequence of Integrin beta-1 (Homo sapiens) + Integrin alpha-4 (Homo sapiens) (P13612 whole entry, looked up): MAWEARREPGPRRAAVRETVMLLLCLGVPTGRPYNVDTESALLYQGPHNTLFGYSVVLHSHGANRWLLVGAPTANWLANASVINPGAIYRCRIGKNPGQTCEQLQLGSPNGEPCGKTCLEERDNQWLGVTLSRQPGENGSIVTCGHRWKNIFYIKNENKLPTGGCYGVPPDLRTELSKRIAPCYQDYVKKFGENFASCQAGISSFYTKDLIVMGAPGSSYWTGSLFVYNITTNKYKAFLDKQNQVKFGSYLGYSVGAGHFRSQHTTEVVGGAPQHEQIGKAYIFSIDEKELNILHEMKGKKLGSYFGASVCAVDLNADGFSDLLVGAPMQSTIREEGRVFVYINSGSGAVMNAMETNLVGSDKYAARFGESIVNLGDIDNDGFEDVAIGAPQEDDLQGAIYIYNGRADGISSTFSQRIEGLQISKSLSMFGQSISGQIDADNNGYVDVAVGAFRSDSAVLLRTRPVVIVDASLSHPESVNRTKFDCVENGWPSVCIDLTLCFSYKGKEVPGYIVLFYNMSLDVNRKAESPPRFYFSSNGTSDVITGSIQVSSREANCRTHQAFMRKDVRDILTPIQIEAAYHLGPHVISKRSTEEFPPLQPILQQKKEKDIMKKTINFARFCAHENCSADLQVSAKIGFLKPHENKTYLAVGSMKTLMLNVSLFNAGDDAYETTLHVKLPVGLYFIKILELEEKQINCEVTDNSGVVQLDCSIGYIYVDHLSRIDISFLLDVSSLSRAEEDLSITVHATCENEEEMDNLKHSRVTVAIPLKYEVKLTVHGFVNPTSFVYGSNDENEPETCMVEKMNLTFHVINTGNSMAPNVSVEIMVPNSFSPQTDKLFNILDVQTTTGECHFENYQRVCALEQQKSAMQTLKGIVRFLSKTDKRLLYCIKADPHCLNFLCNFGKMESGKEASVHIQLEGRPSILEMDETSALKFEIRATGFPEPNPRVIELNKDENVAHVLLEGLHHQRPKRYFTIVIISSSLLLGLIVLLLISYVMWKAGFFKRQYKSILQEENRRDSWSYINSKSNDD
# [6] = superoxide lowering in aged yeast cells, pilot screen, validation compound set (AID 2706;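 active means superoxide response below 65% of plate, a cut near 3 SD across the whole screen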;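 further: yeast exposed to compound for one week at 30 degrees C before staining; 100% = mean of all compound wells on the same plate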); conditions: S. cerevisiae aging, superoxide DHE fluorescence; at 10 µM; stronger effect = lower value
# [7] = biological target: Beta-adrenergic receptor kinase 1 (Homo sapiens) (UniProt P25098); test: GRK2 binders displacing RNA aptamer, biochemical, validation, human GRK2, bead flow cytometry (AID 488806;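 active means aptamer binding inhibition above 30%, about 3 SD of noise from non-fluorescent compounds; inactive means inhibition at or below 30%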); conditions: bead-bound GRK2, FAM-aptamer displacement, at 10 µM, stronger effect = higher value
# Sequence of Beta-adrenergic receptor kinase 1 (Homo sapiens) (P25098 whole entry, looked up): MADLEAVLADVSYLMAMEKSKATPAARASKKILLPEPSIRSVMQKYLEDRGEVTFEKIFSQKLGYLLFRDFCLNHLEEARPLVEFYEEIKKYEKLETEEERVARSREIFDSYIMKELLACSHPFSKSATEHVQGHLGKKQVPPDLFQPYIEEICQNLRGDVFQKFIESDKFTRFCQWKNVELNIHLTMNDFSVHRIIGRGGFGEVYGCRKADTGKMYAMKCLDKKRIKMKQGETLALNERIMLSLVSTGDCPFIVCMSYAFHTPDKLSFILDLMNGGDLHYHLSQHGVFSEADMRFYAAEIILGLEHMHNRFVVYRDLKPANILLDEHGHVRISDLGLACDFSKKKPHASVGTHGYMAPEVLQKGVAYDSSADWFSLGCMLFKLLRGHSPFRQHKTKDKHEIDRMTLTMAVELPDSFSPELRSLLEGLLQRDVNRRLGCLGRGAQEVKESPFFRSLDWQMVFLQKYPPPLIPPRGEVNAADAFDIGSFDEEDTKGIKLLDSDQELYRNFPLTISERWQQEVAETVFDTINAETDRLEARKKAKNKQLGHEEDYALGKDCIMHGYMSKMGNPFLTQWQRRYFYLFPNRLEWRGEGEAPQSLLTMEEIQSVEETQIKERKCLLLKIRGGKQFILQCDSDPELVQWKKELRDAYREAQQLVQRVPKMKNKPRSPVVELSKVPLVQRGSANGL
# [8] = biological target: Beta-2 adrenergic receptor (Homo sapiens) (UniProt P07550); test: beta2AR agonists driving receptor internalization, pilot screen, cell-based, FAP fluorogen, flow cytometry, validation set (AID 504459;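 active means percent response above 42, roughly 3 SD of non-fluorescent test compounds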;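 further: agonist-driven loss of surface beta2AR via internalization measured by FAP dye flow cytometry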); conditions: Am2.2-beta2AR cells, FAP surface receptor flow cytometry; at 10 µM; stronger effect = higher value
# Sequence of Beta-2 adrenergic receptor (Homo sapiens) (P07550 whole entry, looked up): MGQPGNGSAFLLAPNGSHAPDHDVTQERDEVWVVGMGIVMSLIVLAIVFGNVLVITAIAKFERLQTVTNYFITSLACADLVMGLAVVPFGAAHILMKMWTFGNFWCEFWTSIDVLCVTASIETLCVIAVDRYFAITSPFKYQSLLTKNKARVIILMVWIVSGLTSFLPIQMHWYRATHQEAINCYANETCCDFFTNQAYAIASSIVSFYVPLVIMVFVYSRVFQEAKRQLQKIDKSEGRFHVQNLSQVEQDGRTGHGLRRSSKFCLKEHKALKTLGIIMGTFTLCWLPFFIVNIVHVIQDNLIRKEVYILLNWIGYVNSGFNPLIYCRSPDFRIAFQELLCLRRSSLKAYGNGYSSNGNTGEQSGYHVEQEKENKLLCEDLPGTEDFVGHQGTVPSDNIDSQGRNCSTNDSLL
# [9] = biological target: AP-2 complex subunit beta (Homo sapiens) (UniProt P63010); test: inhibitors of arrestin peptide binding to AP2, pilot screen, biochemical, validation set, GST-AP2 beads, flow cytometry (AID 504541;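 active means inhibition above 54%, about 3 SD of non-fluorescent compounds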;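 further: AP2 carries R879A mutation and is captured from E. coli lysate; bead-bound FITC arrestin peptide fluorescence measuring arrestin peptide binding to AP2; 0% = DMSO wells and 100% = excess unlabeled arrestin peptide control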); conditions: FITC arrestin peptide, at 10 µM, stronger effect = higher value
# Sequence of AP-2 complex subunit beta (Homo sapiens) (P63010 whole entry, looked up, one chain of several): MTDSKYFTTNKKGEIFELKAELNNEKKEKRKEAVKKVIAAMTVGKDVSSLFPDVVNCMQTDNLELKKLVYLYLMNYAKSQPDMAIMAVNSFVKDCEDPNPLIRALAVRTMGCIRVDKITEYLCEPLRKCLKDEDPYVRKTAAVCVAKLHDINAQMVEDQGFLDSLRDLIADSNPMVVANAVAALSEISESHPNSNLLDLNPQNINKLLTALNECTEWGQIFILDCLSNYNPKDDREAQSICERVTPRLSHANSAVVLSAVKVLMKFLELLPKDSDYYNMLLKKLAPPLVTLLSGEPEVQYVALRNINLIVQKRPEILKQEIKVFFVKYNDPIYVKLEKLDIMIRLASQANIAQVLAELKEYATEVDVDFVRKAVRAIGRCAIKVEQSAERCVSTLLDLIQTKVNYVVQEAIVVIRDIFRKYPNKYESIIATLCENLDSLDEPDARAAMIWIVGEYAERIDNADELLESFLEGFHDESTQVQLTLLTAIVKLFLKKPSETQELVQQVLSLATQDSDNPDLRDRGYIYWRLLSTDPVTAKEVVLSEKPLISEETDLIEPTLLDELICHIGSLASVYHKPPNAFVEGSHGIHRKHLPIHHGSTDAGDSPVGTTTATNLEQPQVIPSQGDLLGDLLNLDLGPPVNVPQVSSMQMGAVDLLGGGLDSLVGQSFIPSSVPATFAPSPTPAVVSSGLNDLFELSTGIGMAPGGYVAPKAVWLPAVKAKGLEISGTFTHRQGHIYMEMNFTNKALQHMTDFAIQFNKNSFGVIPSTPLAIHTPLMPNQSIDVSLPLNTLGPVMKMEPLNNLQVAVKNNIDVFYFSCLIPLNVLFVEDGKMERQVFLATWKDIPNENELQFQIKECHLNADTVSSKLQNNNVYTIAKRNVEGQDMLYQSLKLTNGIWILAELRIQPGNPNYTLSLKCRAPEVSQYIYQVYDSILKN
# [10] = yeast V-ATPase proton transport modulators, S. cerevisiae, pHLuorin, HTS validation (AID 504600; in the data active means response above about 15%;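 further: plate controls were DMSO for no effect and reference compound for full effect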); conditions: S. cerevisiae pHLuorin cytosolic pH, at 10 µM, stronger effect = higher value
# [11] = system: anti-desmoglein-3 scFv antibody binding to human DSG3; test: inhibitors of anti-DSG3 scFv binding to DSG3, pilot screen, biochemical, validation compound set, bead-based, flow cytometry (AID 588368;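 active means binding below the plate cutoff, the plate median minus 3 SD, with a reading above zero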;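 further: signal is the median channel fluorescence of bead-bound GFP antibody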); conditions: Protein G beads, DSG3-Fc, scFv-GFP binding, at 10 µM, stronger effect = lower value
# [12] = inhibitors of fungal efflux pumps CDR1, CDR2, MDR1, pilot screen, validation compound set, multiplex, phenotypic (AID 588506;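 active means efflux inhibition above 0.42, the validation set average plus 4 SD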;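 further: Nile Red retained in cells so higher fluorescence means more efflux inhibition; 0 = negative control wells and 1 = enniatin B 25 µM full block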); conditions: S. cerevisiae pump-expressing triplex, Nile Red efflux flow cytometry; at 10 µM; stronger effect = higher value
# [13] = biological target: ATP-binding cassette sub-family B member 6 (Homo sapiens) (UniProt Q9NP58); test: ABCB6 transporter inhibitors, pilot screen, K562-ABCB6 cells, flow cytometry, validation set (AID 588550;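 active means inhibition above the screen-wide mean plus 3 SD, about 51%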;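 further: 0% = DMSO wells and 100% = benzethonium chloride 70 µM positive control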); conditions: K562-ABCB6 porphyrin accumulation, 1 h, at 10 µM, stronger effect = higher value
# Sequence of ATP-binding cassette sub-family B member 6 (Homo sapiens) (Q9NP58 whole entry, looked up): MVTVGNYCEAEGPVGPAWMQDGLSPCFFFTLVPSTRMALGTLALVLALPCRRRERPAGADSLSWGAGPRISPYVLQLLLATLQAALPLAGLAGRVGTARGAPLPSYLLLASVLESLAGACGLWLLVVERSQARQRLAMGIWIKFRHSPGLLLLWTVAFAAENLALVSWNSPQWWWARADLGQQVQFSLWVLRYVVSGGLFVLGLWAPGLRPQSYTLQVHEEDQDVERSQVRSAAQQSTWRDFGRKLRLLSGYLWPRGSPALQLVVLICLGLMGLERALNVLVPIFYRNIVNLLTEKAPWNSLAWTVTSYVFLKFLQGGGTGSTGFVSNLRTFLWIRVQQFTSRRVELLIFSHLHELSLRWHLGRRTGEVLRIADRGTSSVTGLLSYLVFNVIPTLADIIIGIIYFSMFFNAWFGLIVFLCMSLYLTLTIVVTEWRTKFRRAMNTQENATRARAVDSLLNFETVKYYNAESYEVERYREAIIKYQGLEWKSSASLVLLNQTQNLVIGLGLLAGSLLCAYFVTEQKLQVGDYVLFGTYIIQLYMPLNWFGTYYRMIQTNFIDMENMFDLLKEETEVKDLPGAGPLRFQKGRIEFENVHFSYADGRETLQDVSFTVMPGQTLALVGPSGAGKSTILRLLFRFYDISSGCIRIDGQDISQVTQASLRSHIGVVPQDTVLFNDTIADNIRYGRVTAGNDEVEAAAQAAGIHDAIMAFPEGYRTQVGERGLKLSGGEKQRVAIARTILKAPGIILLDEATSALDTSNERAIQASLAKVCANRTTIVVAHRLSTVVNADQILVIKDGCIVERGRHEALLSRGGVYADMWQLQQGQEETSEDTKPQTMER
# [14] = promoters of myeloid differentiation in arrested cells, primary screen, cell-based, GFP/MAC1 double positive, flow cytometry, validation set (AID 588685;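 active means differentiation response of at least 50%, scaled between solvent and reference control, from cells with both markers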;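 further: compound exposure lasts four days before antibody staining and flow analysis; 0% = DMSO wells and 100% = 5 µM fulvestrant positive control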); conditions: ER-HoxA9 marrow cells, stronger effect = higher value
# [15] = system: Botulinum neurotoxin type F light chain protease (Clostridium botulinum); test: Botulinum neurotoxin type F light chain protease inhibition, multiplex microsphere flow cytometry, validation set (AID 588459); conditions: multiplex microsphere protease substrate cleavage assay, at 10 µM, stronger effect = higher value
# [16] = biological target: Botulinum neurotoxin type A (Clostridium botulinum) (UniProt P0DPI0); test: BoNT/A light chain protease inhibitors, biochemical, multiplex microsphere flow cytometry, validation set (AID 588460); conditions: at 10 µM, stronger effect = higher value
# [17] = biological target: Lethal factor (Bacillus anthracis) (UniProt P15917); test: Lethal factor protease inhibitors, Bacillus anthracis, multiplex microsphere cleavage assay, validation set (AID 588461); conditions: flow cytometry, at 10 µM, stronger effect = higher value
SMILES,percent of DMSO control GFP [1],percent response of DMSO control [2],GFP response vs DMSO [3],double positive events [4] [%],vesicle binding response [4],inhibition [5],superoxide response (% of plate) [6],aptamer binding inhibition [7],response [8],inhibition [9],response [10],binding (% of control) [11],efflux inhibition (fraction of control) [12],inhibition [13],differentiation response [14],inhibition [15],inhibition [16],inhibition [17]
CN[C@H](C)[C@H](O)c1ccccc1,90.2% (inactive),102% (inactive),87.5% (inactive),53.3,176% (inactive),8.4% (inactive),97.6% (inactive),4% (inactive),-9.17% (inactive),39.6% (inactive),-4.76% (inactive),102% (inactive),0.27 (inactive),5% (inactive),-0.82% (inactive),–,–,–
CC(=O)C1=C(C)OC(N)=C(C(=O)OC(C)C)C12C(=O)Nc1ccccc12 (stereo unspecified),102% (inactive),103% (inactive),99.4% (inactive),56.3,194% (inactive),0.69% (inactive),103% (inactive),0% (inactive),–,0.23% (inactive),-0.91% (inactive),93.8% (inactive),0.1 (inactive),8% (inactive),-18% (inactive),-2.3% (inactive),-0.1% (inactive),-1.4% (inactive)
C[C@H]1CCC/C=C/C2C[C@H](O)CC2[C@H](O)/C=C/C(=O)O1 (stereo partly specified),106% (inactive),99.7% (inactive),100% (inactive),62.5,166% (inactive),0.25% (inactive),92.8% (inactive),1% (inactive),28.3% (inactive),–,-4.42% (inactive),85.8% (inactive),0.31 (inactive),17% (inactive),32% (inactive),4% (inactive),-0.8% (inactive),2.7% (inactive)
COc1ccc(C(=O)N2CCCC2=O)cc1,104% (inactive),105% (inactive),130% (inactive),61.6,241% (inactive),-6.23% (inactive),94.5% (inactive),-4% (inactive),-0.27% (inactive),61% (active),2.82% (inactive),100% (inactive),-0.04 (inactive),4% (inactive),3.88% (inactive),–,–,–
COC1=CC(=O)OC(/C=C/c2ccccc2)C1 (stereo unspecified),102% (inactive),105% (inactive),104% (inactive),56.3,194% (inactive),13.8% (inactive),101% (inactive),-1% (inactive),–,47% (inactive),-10.4% (inactive),106% (inactive),0.06 (inactive),4% (inactive),22.4% (inactive),3.9% (inactive),1.1% (inactive),5.6% (inactive)
NCCc1c[nH]c2ccc(F)cc12,98.2% (inactive),107% (inactive),106% (inactive),59.2,77.4% (inactive),18.3% (inactive),93.9% (inactive),-1% (inactive),1.11% (inactive),–,6.8% (inactive),104% (inactive),-0.44 (inactive),2% (inactive),5.73% (inactive),-3.3% (inactive),-0.7% (inactive),-4.9% (inactive)
CC(C)[C@H]1C(=O)N2CCC[C@H]2[C@]2(O)O[C@](NC(=O)[C@@H]3C=C4c5cccc6[nH]cc(c56)C[C@H]4N(C)C3)(C(C)C)C(=O)N12,99% (inactive),102% (inactive),123% (inactive),59.8,192% (inactive),–,38.3% (active),8% (inactive),-24.6% (inactive),3.83% (inactive),-7.73% (inactive),105% (inactive),0.25 (inactive),-96% (inactive),-2.03% (inactive),-15.7% (inactive),-5% (inactive),-64.2% (inactive)
Cc1cccc(C)c1NC1=NCCCS1,94.7% (inactive),94.9% (inactive),91.3% (inactive),62.8,180% (inactive),13.8% (inactive),97.2% (inactive),2% (inactive),–,15.3% (inactive),1.52% (inactive),102% (inactive),0.18 (inactive),5% (inactive),-9.89% (inactive),-2.3% (inactive),-0.6% (inactive),1.9% (inactive)
Cc1ccc(/C=C2/C(=O)NC(=O)N(C)C2=O)cc1,97.4% (inactive),95.9% (inactive),97.4% (inactive),53.7,135% (inactive),20.3% (inactive),101% (inactive),5% (inactive),–,-0.14% (inactive),-4.11% (inactive),97.8% (inactive),0.22 (inactive),6% (inactive),-0.2% (inactive),0.6% (inactive),1.8% (inactive),6.7% (inactive)
CN(C)[C@@H]1C(=O)C(C(N)=O)=C(O)[C@@]2(O)C(=O)C3=C(O)c4c(O)cccc4[C@@](C)(O)[C@H]3[C@H](O)[C@@H]12,102% (inactive),105% (inactive),97.4% (inactive),56.9,155% (inactive),6.29% (inactive),99.8% (inactive),26% (inactive),–,34.2% (inactive),4.02% (inactive),87.9% (inactive),-0.31 (inactive),3% (inactive),-18% (inactive),-9.4% (inactive),-5.3% (inactive),-12.6% (inactive)
